# Bioassay records: PubChem BioAssay, University of Kansas High Throughput Screening Laboratory
# mHTT-CaM PPI inh – mHTT-calmodulin interaction abrogation. P42858. AlphaScreen His-mHTT/GST-CaM binding, luminescence. inhibition, % at 15 µM. actives 3.6% (n = 190,000). AID 1671202;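 note: 0% = both proteins with DMSO and 100% = one protein alone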
# Pf apPOL inh – Pf-apPOL DNA polymerase inhibition; Recombinant Pf-apPOL, molecular beacon fluorescence, 1.5 h; AID 1794808; actives 0.25% (n = 210,000); inhibition, % at 10 µM
# Active calls of the source: *; . = not tested or not shown. Hits are enriched below; roughly 3.5% of the tested compounds scored in any of these assays. Cut-off read from the data, not from the text of the source: active = inhibition above about 50%; inactive = the rest.
SMILES,mHTT-CaM PPI inh,Pf apPOL inh
COc1ccccc1N(CC(=O)Nc1c(C)n(C)n(-c2ccccc2)c1=O)S(C)(=O)=O,-2.9,15.5
CCc1noc2ncnc(NC3CC3)c12,-8.9,-3.2
Cc1cccc(-c2cc3n(n2)CCCN(C(=O)Cc2ccccc2F)C3)c1,72.9*,-3.4
C(=Nc1ccc(Nc2ccccc2)cc1)c1ccccc1,86.0*,-0.6
Cc1ccc2nc(C(F)(F)F)cc(OCCN(C)C)c2c1,.,-7.6
Cc1ccc(Nc2nc(-c3ccc(F)cc3)cs2)cc1Cl,63.5*,4.1
Cn1ncc(N2CCCC(C(=O)NCC3CCCCC3)C2)cc1=O (centres undefined),-1.7,3.0
N#Cc1ccc([N+](=O)[O-])s1,.,2.1
CCc1ccc(C2=CC(c3ccc(OC)c(OC)c3OC)n3ncnc3N2)cc1 (centres undefined),35.0,-2.8
Oc1ccc(NCc2cccs2)cc1,64.3*,-0.1
OCCN(CCO)CC(O)COCC12CC3CC(CC(C3)C1)C2 (centres undefined),100.1*,-3.3
Cc1ccn2c(NC(=O)C3CCCC3)c(-c3ccccc3)nc2c1,36.4,1.5
COc1ccccc1N1CCN(CC(O)COc2ccccc2C(C)(C)C)CC1 (centres undefined),19.4,-2.2
C[C@@H](NS(=O)(=O)c1ccc(Br)cc1F)[C@H](O)c1ccccc1,-6.4,-5.2
COc1cccc(C(=O)CSc2ccc(-n3nc(C)cc3C)nn2)c1,-28.0,-2.8
CC(C)(C)C=C(C#N)C(C)(C)C,.,-1.0
NCCNC(=O)/C(=C1\Nc2ccc([N+](=O)[O-])cc2N1)[N+](=O)[O-],63.0*,2.9
Cc1sc2cc(C(=O)N3CCOCC3)[nH]c2c1CN1CCOCC1,100.2*,0.3
C=CCn1c(=O)c2c(ncn2Cc2ccc(F)cc2F)n(-c2ccc(F)cc2)c1=O,1.1,-2.3
CCc1c(C)c(C#N)c2nc3ccccc3n2c1NCCCN(C)C,-4.0,60.0*
COc1ccc2c(c1)CN(c1ccc(Br)cc1)CO2,46.0,-3.5
COc1cc(-c2ccc(O)cc2)cc(=O)c2c(C)oc(C)c12,42.0,-0.2
O=S(=O)(ON=C1CCc2ccccc21)c1ccc(Cl)cc1,.,6.7
CCN1C(=O)c2cccnc2Sc2cc(C(=O)Nc3ccccc3)ccc21,14.8,-3.1
COc1ccc(CNC(=O)c2cnn3c(C)c(Cc4cc(C)ccc4C)c(C)nc23)cc1,-1.0,-4.5
SMILES,mHTT-CaM PPI inh,Pf apPOL inh
CCNc1cc(N2CCCC(CCC(=O)Nc3cc(C)ccc3OC)C2)ncn1 (centres undefined),55.5*,1.2
CCC(C)c1ccc(OCCCCN2CCN(C)CC2)cc1 (centres undefined),54.2*,-0.9
COc1ccccc1CC(=O)NCCCc1ccccc1,-1.0,-9.5
CCn1c(CCNC(=O)c2cccc(N(C)C)c2)nc2c(C)cccc2c1=O,58.7*,0.6
COc1cccc(C2CC(c3cccc(C)c3)=NN2C(=O)CN2CCCCC2)c1 (centres undefined),55.4*,-4.4
O=C1C(Nc2cc(F)cc(F)c2)=C(N2CCOCC2)C(=O)c2ccccc21,19.4,-8.1
O=C(CSc1nnc(-c2ccco2)c(-c2ccco2)n1)Nc1nc2ccccc2s1,47.0,-9.5
Clc1cccc(CN2CCc3nc(N4CCN(c5ccccn5)CC4)ncc3C2)c1,45.8,-0.5
O=C1C=CC(=O)C(C2=C3C(=O)N(Cc4ccccc4)CC(=O)N3CCC2)=C1,82.0*,-7.8
CC(=O)N1N=C(c2ccc(Br)cc2)CC1c1ccc(N(C)C)cc1 (centres undefined),74.0*,-9.9
CCC1=NN(C(=O)c2ccc(I)cc2)C(O)(C(F)(F)F)C1 (centres undefined),15.0,3.4
CC(=O)Nc1nc(SCc2ccc([N+](=O)[O-])cc2)n(C(C)=O)n1,7.0,-3.2
COc1cc(OC)cc(C(=O)N2CC3CC2CC3NS(=O)(=O)c2cccs2)c1 (centres undefined),0.1,-7.0
CCC1=NS(=O)(=O)c2cccnc2N1c1ccc(C(C)C)cc1,-7.9,-0.7
CCc1c(C)c(C#N)c2nc3ccccc3n2c1NCCO,-3.0,73.1*
CCOC(=O)C1CCC(CNC(=O)N2CCCC2c2ccc(F)cc2)CC1 (centres undefined),-3.1,-1.6
CC12CCC(C(=O)Nc3ccccc3C(F)(F)F)(C(=O)C1=O)C2(C)C (centres undefined),1.5,-7.7
CCOC(=O)C1CCCN(C(=O)c2cnn(-c3ccccc3Cl)c2C)C1 (centres undefined),-1.8,-2.5
COc1ccc(C2/C=C\C(c3ccc(OC)cc3)N(Cc3ccc(F)cc3)C(=O)C(=O)N2Cc2ccc(F)cc2)cc1 (centres undefined),38.2,-5.7
COc1cccc(C(NC(=O)c2ccccc2)c2ccc3cccnc3c2O)c1 (centres undefined),100.0*,-0.1
O=C(NCCc1csc(-c2ccccc2)n1)C1CCN(C(=O)c2ccncc2)CC1,-2.8,-2.8
CNC(=O)N1CCCN(C2CCN(Cc3ccc(F)cc3)C2=O)CC1 (centres undefined),1.0,1.0
COc1ccccc1OCC(=O)Nc1ccc(Nc2ccccc2)cc1,61.1*,-1.6
Cn1cccc1C(=O)NN=Cc1c(Cl)cccc1Cl,.,-3.3
COc1ccc(CC(=O)N2CCc3nc4cc[nH]n4c(=O)c3C2)cc1Cl,-1.9,-4.5
SMILES,mHTT-CaM PPI inh,Pf apPOL inh
Cc1ccc(N(C(=O)c2ccc(C(C)(C)C)cc2)C2C=CS(=O)(=O)C2)cc1 (centres undefined),20.2,79.7*
CC1(C)CC(=O)C2=C(C1)NC1=C(C(=O)c3ccccc31)C2c1cccs1 (centres undefined),47.0,0.5
CN1C(=O)c2cccnc2Sc2cc(C(=O)NCc3cccc(Cl)c3)ccc21,51.7*,-14.6
Fc1ccc(C2Nc3ccc(OC(F)(F)F)cc3C3C=CCC32)cc1 (centres undefined),37.4,.
Cc1ccc(C2CC(c3cccn3C)=NN2C(=O)CN(C)C(=O)C2CCC2)cc1 (centres undefined),53.9*,-7.6
O=C(O)C1C2C=CC(O2)C1C(=O)Nc1ccc(F)c([N+](=O)[O-])c1 (centres undefined),-1.0,-7.1
CN(C)/C(=C1/c2cc([N+](=O)[O-])ccc2-c2c1cc([N+](=O)[O-])cc2[N+](=O)[O-])N1CCOCC1,57.0*,-12.1
O=C(c1cc(Cl)cc(Cl)c1)N1CCC(=O)N([C@H](COCc2ccccc2)Cc2ccccc2)CC1,92.2*,-2.6
Cc1ccccc1CSc1nc2c(c(=O)n1-c1ccc(F)cc1)SCC2,12.0,0.6
O=C(NCc1cccc(F)c1)C1CCN(c2nn3c(=O)c4c(nc3s2)CCCC4)CC1,10.0,8.6
